# Source: PubChem BioAssay
# The source made the active and inactive calls. Unless noted, how the calls were made is not given here.
# Assays:
# [1] = test system: Wnt5a (protein binding on small-molecule microarray); test: Wnt5a binders on small-molecule microarray, primary screen, biophysical, 635/667 nm fluorescence (AID 1142); details: 635 nm fluorescence, higher = more signal;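 further: fluorescence read at 667 nm with signal to noise per printed feature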
# [2] = cell viability in Huh7 cells, primary screen, cytotoxicity control for HCV replication inhibitor project, CellTiter-Glo luminescence, basal, 48 h (AID 1143); details: Huh7 HCV replicon, higher = more signal, called active from +8 up or from −8 down;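 further: Huh7 hepatoma cells carrying a hepatitis C replication reporter with no stimulus; test concentration not given here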
# [3] = P. aeruginosa biofilm formation inhibitors, primary screen, PAO1 strain, BacTiter-Glo luminescence, LB-PBS (AID 1144); details: 12 h, higher = more signal
# [4] = CREB reporter modulators without forskolin, primary screen, cell-based, PC12, CRE-LacZ reporter, unstimulated (AID 1145); details: no forskolin, luminescence, 4.5 h, higher = more signal, called active from +8 up or from −8 down
# [5] = CREB reporter modulators under forskolin, primary screen, cell-based, PC12, CRE-LacZ reporter, forskolin-stimulated (AID 1146); details: luminescence, 4.5 h, higher = more signal, called active from +8 up or from −8 down;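 further: PC12 cells with 6xCRE LacZ reporter stimulated by forskolin 10 µM; beta-galactosidase reporter signal reflecting CREB driven transcription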
# [6] = molecular target: Streptavidin (Streptomyces avidinii) (UniProt P22629); test: streptavidin binders on small-molecule microarray, primary screen, artefact control for SMM compound annotation, biophysical, 635/667 nm fluorescence (AID 1147); details: streptavidin binding, higher = more signal;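 further: signal reflects streptavidin binding to arrayed compounds as a control protein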
# [7] = small-molecule binders of probe aInhba, primary screen, biochemical, small-molecule microarray, 635/667 nm fluorescence (AID 1148); details: higher = more signal;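 further: score merges 667nm spot fluorescence with signal-to-noise for antibody binding to printed compounds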
# [8] = molecular target: Torsin-1A (Homo sapiens) (UniProt O14656); test: torsin A binders from cell lysate, primary screen, small-molecule microarray, wild-type, 635/667 nm (AID 1149); details: COS7 hTOR1A-WT lysate, 635 nm fluorescence, higher = more signal
# [9] = molecular target: Torsin-1A (Homo sapiens) (UniProt O14656); test: small-molecule binders of mutant TOR1A in lysate, primary screen, cell lysate, small-molecule microarray, COS7 lysate, 635/667 nm fluorescence (AID 1150); details: COS7 hTOR1A mutant lysate, 635 nm fluorescence, higher = more signal;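 further: score pools 667 nm emission and signal to noise measuring lysate protein binding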
# [10] = test system: Sonic hedgehog protein (Shh); test: small-molecule binders of Shh protein, primary screen, biochemical, small-molecule microarray, 635/667 nm fluorescence (AID 1151); details: small-molecule microarray binding, 635 nm fluorescence; higher = more signal;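 further: Shh protein binding to compounds spotted on small-molecule microarray slides; score combines spot fluorescence intensity with signal-to-noise across triplicate slides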
# Sequence of Torsin-1A (Homo sapiens) (O14656 whole entry, looked up): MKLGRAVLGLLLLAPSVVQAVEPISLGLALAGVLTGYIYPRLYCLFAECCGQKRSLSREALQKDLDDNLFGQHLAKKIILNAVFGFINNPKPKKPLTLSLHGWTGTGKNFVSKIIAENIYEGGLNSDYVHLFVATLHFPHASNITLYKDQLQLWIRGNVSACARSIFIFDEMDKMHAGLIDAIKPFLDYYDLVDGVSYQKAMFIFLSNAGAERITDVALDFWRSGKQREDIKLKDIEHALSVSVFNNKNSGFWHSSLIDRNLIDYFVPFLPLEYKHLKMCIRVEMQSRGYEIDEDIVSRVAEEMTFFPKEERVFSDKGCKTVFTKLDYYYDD
# Sequence of Streptavidin (Streptomyces avidinii) (P22629 whole entry, looked up): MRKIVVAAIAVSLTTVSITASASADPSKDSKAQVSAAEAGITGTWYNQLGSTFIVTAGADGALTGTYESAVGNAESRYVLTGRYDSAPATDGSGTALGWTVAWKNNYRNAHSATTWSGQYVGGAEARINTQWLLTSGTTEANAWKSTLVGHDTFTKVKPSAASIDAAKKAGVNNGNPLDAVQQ
Structure (SMILES),composite z-score [1],z-score [2],z-score [3],z-score [4],z-score [5],composite z-score [6],composite z-score [7],composite z-score [8],composite z-score [9],composite z-score [10]
CCCCC(=C=CC[C@H](O)c1ccccc1OCCO)C[C@H](O)c1cc(Cl)cc(Cl)c1O,0.121,-0.433 (inactive),-0.0417 (inactive),7.91 (inactive),1.57 (inactive),-0.18,-0.0471,0.873,0.234,0.66
COc1ccc([Si](C)(C)[C@@H]2[C@@H](CCO)O[C@]3(C(=O)N(Cc4ccc(N5C(=O)c6cccc7cccc5c67)cc4)c4ccccc43)[C@H]2C)cc1,-0.404,-6.09 (inactive),-0.0686 (inactive),4.11 (inactive),0.201 (inactive),-0.376,-0.0791,-0.565,-0.535,0.0554
C=C(C(=O)CC[C@@H](OC(=O)c1cccnc1)c1ccc(CO)o1)C(C)C,0.27,0.184 (inactive),0.228 (inactive),0.48 (inactive),-0.135 (inactive),0.156,0.209,0.787,0.584,1.75
C=CCN1Cc2ccccc2C[C@@]2(COC(c3ccc(OCCCO)cc3)=N2)C1=O,0.253,-2.99 (inactive),-0.547 (inactive),3.21 (inactive),-1.41 (inactive),0.112,0.185,0.729,0.827,0.521
C=C(C(=O)CC[C@@H](OC(C)=O)c1ccc(OCCO)cc1)C(C)C,0.177,0.118 (inactive),-0.73 (inactive),1.68 (inactive),1.05 (inactive),-0.41,-0.148,0.698,1.02,0.0191
CCN(CC)c1ccc(N2CC=CC34O[C@@H]5C=CCCOC(=O)C5[C@H]3C(=O)N(CCCO)[C@@H]4C2=O)cc1 (stereo not given in full),-0.0601,-2.8 (inactive),-0.657 (inactive),0.0605 (inactive),-1.14 (inactive),-0.619,0.0051,-0.143,-0.419,0.327
O=C1C2C=CC(C(O)c3ccccn3)N(Nc3ccccc3F)C2C(=O)N1c1ccccc1 (stereo not given),-0.0672,0.894 (inactive),-0.62 (inactive),-0.708 (inactive),0.901 (inactive),0.429,-0.0986,0.456,0.432,-0.461
[N-]=[N+]=NCc1ccccc1[C@@H]1OC(c2ccc(OCCCO)cc2)=N[C@]1(Cc1ccccc1)C(=O)O,-0.198,-0.354 (inactive),-0.608 (inactive),1.19 (inactive),-0.707 (inactive),0.728,-0.016,0.497,0.786,-0.934
CC1CC/C=C\[C@H]2OC34C=CCN(c5ccc6ccccc6c5)C(=O)[C@H]3N(CCCCCO)C(=O)[C@@H]4C2C(=O)O1 (stereo not given in full),-1.12,0.385 (inactive),0.669 (inactive),0.333 (inactive),-0.233 (inactive),-1.72,-0.233,-1.03,-1.19,-1.18
O=C1OCC=C[C@H]2OC34C=CCN(CCN5CCOCC5)C(=O)[C@H]3N(CCCCCCO)C(=O)[C@@H]4[C@@H]12 (stereo not given in full),0.0272,-0.39 (inactive),1.73 (inactive),0.862 (inactive),-0.201 (inactive),-0.278,-0.0604,0.135,-0.0406,0.572
COC(=O)[C@@]1(Cc2ccc(F)cc2)[C@H]2c3cc(C(=O)N(C)C)n(CCCNc4ccc(C(F)(F)F)cc4Cl)c3C[C@H]2CN1C(=O)c1ccccc1,0.72,-3.53 (inactive),-0.119 (inactive),-0.379 (inactive),0.607 (inactive),1.8,0.572,-0.335,0.547,-0.576
COCCOC(=O)N1C(=O)[C@@]2(c3cc(C#CC4=CCCCC4)ccc31)[C@H](C(=O)N1CCN(c3ncccn3)CC1)[C@H]1C(=O)O[C@H](c3ccccc3)[C@H](c3ccccc3)N1[C@@H]2c1ccc(OCCO)cc1,0.572,-0.922 (inactive),-0.38 (inactive),-1.57 (inactive),-0.0728 (inactive),0.832,0.471,0.804,0.606,1.04
CN(C)CCCC[C@@H]1NC(=O)[C@@H]2C[C@H](C(=O)NCc3ccc(F)cc3)[C@H](c3cccc(OCCO)c3)N2C1=O,0.584,-0.267 (inactive),-0.824 (inactive),0.423 (inactive),-1.18 (inactive),-0.0899,0.374,1.27,1.12,2.06
COCCOC(=O)N1C(=O)[C@@]2(c3cc(C#CC4(O)CCCCCC4)ccc31)[C@H](c1ccc(O)cc1)N1[C@H](c3ccccc3)[C@H](c3ccccc3)OC(=O)[C@H]1[C@@H]2C(=O)N1CCc2cc(OC)c(OC)cc2C1,-0.445,-2.45 (inactive),-1.73 (inactive),-1.7 (inactive),-0.805 (inactive),-1.33,-0.176,-0.576,-0.0551,-0.649
CC(C)NC(=O)[C@@]1(c2ccc([N+](=O)[O-])cc2)CC(=O)N(C(C)C)[C@@H]1c1ccc(CO)cc1,-0.666,-3.49 (inactive),-0.707 (inactive),0.522 (inactive),-0.205 (inactive),-1.26,-0.203,0.592,1.28,-0.502
C#C[C@H](O[Si](C#CCCCCCC)(C(C)C)C(C)C)c1ccccc1,-0.348,-0.0715 (inactive),0.0625 (inactive),0.353 (inactive),0.262 (inactive),-0.0246,-0.17,0.236,0.0769,-0.102
CN(C)CCCCCCNC(=O)[C@@H]1C[C@@H]2C(=O)NCC(=O)N2[C@@H]1c1cccc(OCCO)c1,1.21,0.105 (inactive),-0.418 (inactive),-0.549 (inactive),-0.832 (inactive),0.312,0.105,1.14,2.07,1.64
CCOC(=O)C[C@H]1[C@H](OC(=O)c2ccccc2-c2ccccc2)[C@@H](NC(=O)c2ccc(-c3ccccc3)cc2)c2cc(OCCCO)ccc2N1C(=O)c1ccccc1,0.0187,-0.134 (inactive),0.945 (inactive),3.85 (inactive),-1.14 (inactive),0.236,0.0569,-0.29,0.272,0.684
O=C(NCC(O)CO)[C@@]1(Cc2ccccc2)N=C(c2ccc(OCCCO)cc2)O[C@H]1c1ccccc1 (stereo not given in full),0.626,-2.66 (inactive),-0.473 (inactive),3.33 (inactive),0.768 (inactive),0.993,1.03,0.477,1.23,-0.959
C=CCC(OC(C)=O)[C@@H]1[C@@H](N(Cc2cc3ccccc3o2)C(=O)c2ccc(C)cc2)c2cc(OCCCO)ccc2N1C(=O)c1ccc(-c2ccccc2)cc1 (stereo not given in full),-0.221,-2.92 (inactive),-2.16 (inactive),2.76 (inactive),-1.12 (inactive),0.0073,0.295,0.308,-0.264,0.158
Cc1ccccc1/C=C/C=O,-0.373,-0.042 (inactive),-0.242 (inactive),-0.204 (inactive),0.834 (inactive),-0.943,-0.137,-1.41,-0.62,-0.0373
O=C1O[C@@H](c2ccccc2)[C@@H](c2ccccc2)N2[C@@H](c3ccc(O)cc3)[C@]3(C(=O)Nc4ccccc43)[C@@H](C(=O)N3CCCCCCC3)[C@H]12,1.36,-2.61 (inactive),-0.279 (inactive),0.0384 (inactive),0.276 (inactive),2.93,1.98,1.91,1.8,2.02
COc1ccc([Si](C)(C)[C@H]2[C@H](CC(=O)N(CCO)Cc3ccccc3)O[C@@]3(C(=O)N(Cc4cccc(N5C(=O)c6cccc7cccc5c67)c4)c4ccccc43)[C@@H]2C)cc1,0.353,-4.87 (inactive),-0.188 (inactive),1.09 (inactive),-1.14 (inactive),0.544,-0.101,0.871,0.27,1.61
O=C1C2C=CC(C(O)c3ccc(Br)cc3)N(n3cnnc3)C2C(=O)N1Cc1ccccc1 (stereo not given),0.175,0.245 (inactive),0.913 (inactive),0.127 (inactive),1.03 (inactive),1.27,-0.0375,0.489,1.05,0.232
C#C[C@H]1Oc2ccccc2S(=O)(=O)N2CCC[C@@H]12,-0.0713,-0.0352 (inactive),-0.0287 (inactive),0.126 (inactive),1.3 (inactive),-0.14,-0.278,0.461,0.512,1.63
C=CCN1C(=O)[C@@]2(O[C@@H](CCO)[C@H]([Si](C)(C)c3ccc(OC)cc3)[C@H]2C)c2cc(N3C(=O)COc4ccccc43)ccc21,0.564,-7.99 (inactive),0.798 (inactive),26 (active),-4.06 (inactive),0.83,-0.101,-0.048,-0.0358,0.531
COCCn1c(C(=O)N(C)C)cc2c1C[C@H]1CN(C(=O)c3ccccc3)[C@@](Cc3ccc(F)cc3)(C(=O)OC)[C@@H]21,0.304,-0.394 (inactive),-0.191 (inactive),-0.947 (inactive),-0.578 (inactive),0.45,-0.12,0.249,0.0952,-0.0212
COC(=O)c1c(CC[C@@H](CO)NC(=O)Nc2ncn[nH]2)oc(C(=O)Cc2ccccc2)c1C(=O)OC,-0.0403,0.31 (inactive),0.152 (inactive),-0.0106 (inactive),0.352 (inactive),1.36,0.0342,1.49,0.837,1.1
[N-]=[N+]=Nc1ccccc1[C@@H]1OC(c2ccc(OCCCO)cc2)=N[C@]1(CCS(=O)(=O)c1ccccc1)C(=O)O,0.301,-0.781 (inactive),1.08 (inactive),0.0594 (inactive),-0.0642 (inactive),1.04,0.0559,0.164,0.719,0.848
